Measurements reported in ChEMBL document CHEMBL3988442, “University of Dundee, Small-Polar-MMV Screening Library” (2021).
Hit rate of the full screen: of about 48,000 compounds, about 13,000 (27%) showed an effect of 50% or more. This is one part of the list.

system: Wolbachia pipientis; assay: Anti-Wolbachia Cell-Based Screen; assay type: functional; set-up: scale not given: in the data most compounds retested in dose-response had high values; details: 5 µM

SMILES | Percent Effect
O=C(NCc1ccoc1)c1ccc(C2CCCN2CC2CCOCC2)s1 (centres undefined) | -3.898%
CCS(=O)(=O)N1CCCC(c2nc3ccccc3n2C(C)C)C1 (centres undefined) | -13.43%
CC(=O)N1CCC(c2cnc(NC3CCOCC3)cn2)CC1 | 89.11%
CCc1ncc(C(=O)N2CCCC2Cn2cccn2)s1 (centres undefined) | 101.3%
CC(C)CC(=O)N1CCN(c2cc(N(C)C)cnn2)CC1 | 10.83%
CCc1ccc(C2CCCN2C(=O)NCC(=O)NCC(C)C)o1 (centres undefined) | -83.92%
CS(=O)(=O)NC1CCc2[nH]c(=O)ccc2C1 (centres undefined) | 99.95%
CN(C)c1ccccc1CN1CCCCC1CNS(C)(=O)=O (centres undefined) | -10.3%
CN1CCCc2cc(NC(=O)N3CCOC(C(N)=O)C3)ccc21 (centres undefined) | -7.642%
O=C1N(Cc2cccnc2)C[C@H]2CN(S(=O)(=O)c3ccccc3)CCN12 | -1.281%
CS(=O)(=O)c1snnc1C1CCN(Cc2ccncc2)CC1 | -7.486%
CN1C[C@@H]2CN(C(=O)C3CCOC3)C[C@@H]2C1=O (some centres undefined) | 0.8988%
COCCNC(=O)[C@@H]1CC[C@@H]2[C@@H](CCN2c2ncc(F)cn2)O1.O=C(O)C(F)(F)F | -10.3%
CC(C)n1c(=O)c2ccccc2n(CCN2CCCCC2)c1=O | 58.61%
CCN(Cc1ccccc1Cl)Cn1nc(C)c2c(C)onc2c1=O | 88.73%
Cn1cc(C2CC(=O)NC23CCN(Cc2nccs2)CC3)cn1 (centres undefined) | 86.17%
COc1cccc(OCC2CCCN(C(=O)c3ncoc3C3CC3)C2)c1 (centres undefined) | -37.79%
COC(=O)c1cccc2nc([C@H]3CCN(Cc4ccccc4F)C3)oc12 | 4.5%
Cc1cnccc1-n1nc(C(C)C)nc1CS(C)(=O)=O | -11.94%
O=C(NCCCc1ccc(F)cc1)c1ccc(N2CCOCC2)cc1 | -12.9%
COc1cc(NC2CCCN(c3ncccn3)C2)cc(OC)c1 (centres undefined) | 107.2%
COCCOc1ncccc1CNCc1c(C)nn(C)c1N(C)C | 5.631%
CN(Cc1cccs1)C(=O)CN1CCCC1Cn1cncn1 (centres undefined) | 4.485%
Cc1sc2nc(SC(C)c3nc(C(C)(C)C)no3)nc(N)c2c1C (centres undefined) | 10.97%
Cn1cnc(-c2nc(C(=O)NC3CC3)c3ccccn23)c1 | -8.322%
CCN1CCCC(c2nc(O)c3cc(C)ccc3n2)C1 (centres undefined) | 115.3%
CCNC(=O)[C@@H]1C[C@@H](NC(=O)Cc2ccncc2)CN1Cc1ccsc1 | -6.435%
CN1C(=O)[C@H]2CC[C@@H]1CN(C(=O)Nc1cccc3ccccc13)C2 | 3.863%
Cc1ccc(NC2CCN(C(=O)CCCc3ccccn3)CC2)cc1 | 28.87%
